What all share (experiment): NCI-60 one-dose screen, 48 h (100 = growth as untreated, 0 = no growth, -100 = all killed)
One assay has as its system NCI-H23 lung. The conditions noted are these: 10 µM unless noted.
For a further assay, the system named is HOP-62 NSCLC. The conditions noted are these: 10 µM unless noted.
For the next assay, the system named is NCI-H460 lung. The conditions noted are these: 10 µM unless noted.
For the next assay, the system named is A549/ATCC NSCLC. The conditions noted are these: 10 µM unless noted.
The test system of the next assay is K-562 leukemia. The conditions noted are these: 10 µM unless noted.
In another assay the test system is RXF 393 renal. The conditions noted are these: 10 µM unless noted.
The subject of another assay is SF-295 CNS. The conditions noted are these: 10 µM unless noted.
The test system of another assay is UACC-257 melanoma. The conditions noted are these: 10 µM unless noted.
A further assay deals with U251 CNS. The conditions noted are these: 10 µM unless noted.
For a further assay, the system named is LOX IMVI melanoma. The conditions noted are these: 10 µM unless noted.
The next assay relates to SK-MEL-28 melanoma. The conditions noted are these: 10 µM unless noted.
Another assay relates to UO-31 renal. The conditions noted are these: 10 µM unless noted.
A further assay has as its system TK-10 renal. The conditions noted are these: 10 µM unless noted.
A further assay has as its system A498 renal. The conditions noted are these: 10 µM unless noted.
In a further assay the test system is HL-60(TB) leukemia. The conditions noted are these: 10 µM unless noted.
In a further assay the test system is SR leukemia. The conditions noted are these: 10 µM.
The subject of the next assay is OVCAR-4 ovarian. The conditions noted are these: 10 µM unless noted.
The next assay relates to HCC-2998 colon. The conditions noted are these: 10 µM unless noted.
Another assay has as its system SK-MEL-2 melanoma. The conditions noted are these: 10 µM unless noted.
The subject of another assay is BT-549 breast. The conditions noted are these: 10 µM.

SMILES strings stand for the structures. About 83,000 compounds went through this panel and 20% of them were active in at least one assay; those are over-represented in the sample as a whole.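 A percent growth of 40 corresponds to 60% growth inhibition; 0 means no net growth; -100 means all cells died. Active threshold: below 10.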 Active and inactive are the calls of the source.

`CC1(C)CC(=O)CC(C)(C)N1N=O`: the growth with NCI-H23 lung is 102% (inactive); in the assay with HOP-62 NSCLC, 97.3% (inactive); in the assay with NCI-H460 lung, 114% (inactive); in the assay with A549/ATCC NSCLC it was 107% (inactive); in the assay on K-562 leukemia, 111% (inactive); with RXF 393 renal, 136% (inactive). Besides, the growth with SF-295 CNS was 111% (inactive); in the assay on UACC-257 melanoma, 104% (inactive); with U251 CNS it was 118% (inactive); in the assay with LOX IMVI melanoma it was 97.1% (inactive); in the assay with SK-MEL-28 melanoma, 109% (inactive); in the assay with UO-31 renal, 91.5% (inactive). Further, the growth in the assay on TK-10 renal was 91.8% (inactive); with A498 renal, 106% (inactive); with HL-60(TB) leukemia it was 77.4% (inactive); in the assay on SR leukemia, 109% (inactive); with OVCAR-4 ovarian, 113% (inactive); in the assay on HCC-2998 colon, 97.9% (inactive).
For `C=CCC1(CC)C(=O)NC(=S)NC1=O`, the growth in the assay on NCI-H23 lung was 100% (inactive); in the assay on HOP-62 NSCLC, 97.9% (inactive); with NCI-H460 lung, 111% (inactive); with A549/ATCC NSCLC, 102% (inactive); with K-562 leukemia, 95.5% (inactive); in the assay on RXF 393 renal, 110% (inactive). The growth was 108% (inactive) in the assay on SF-295 CNS; 105% (inactive) in the assay with UACC-257 melanoma; 101% (inactive) in the assay with U251 CNS; 97.2% (inactive) with LOX IMVI melanoma; 116% (inactive) in the assay with SK-MEL-28 melanoma; 99.3% (inactive) in the assay on SK-MEL-2 melanoma. Further, the growth with UO-31 renal was 83.7% (inactive); in the assay with TK-10 renal, 111% (inactive); with A498 renal, 110% (inactive); with HL-60(TB) leukemia, 75.4% (inactive); in the assay on SR leukemia it was 96.7% (inactive); in the assay with OVCAR-4 ovarian, 110% (inactive). Moreover, the growth in the assay on BT-549 breast is 106% (inactive); in the assay on HCC-2998 colon, 96.5% (inactive).
Consider `CC(=O)[O][Hg][CH2]C1(C)COC(C)([CH2][Hg][O]C(C)=O)CO1` (stereo not given), for which the growth in the assay on NCI-H23 lung is 65.4% (inactive); with HOP-62 NSCLC, 120% (inactive); in the assay with NCI-H460 lung, 78.1% (inactive); in the assay with K-562 leukemia it was -30.8% (active); with SF-295 CNS it was 69.2% (inactive); in the assay with UACC-257 melanoma, 93.6% (inactive). Also, the growth was -96.2% (active) in the assay on U251 CNS; -98.4% (active) in the assay on LOX IMVI melanoma; 18.3% (inactive) in the assay on SK-MEL-28 melanoma; 63.2% (inactive) in the assay with SK-MEL-2 melanoma; -39.3% (active) with UO-31 renal; 75.8% (inactive) in the assay with A498 renal. In addition, the growth is 74.4% (inactive) in the assay on HL-60(TB) leukemia; 9.98% (active) in the assay with SR leukemia; 123% (inactive) in the assay with OVCAR-4 ovarian; -100% (active) in the assay on BT-549 breast; 4.37% (active) in the assay on HCC-2998 colon.

These data come from PubChem BioAssay (NCI).
